Calls of active or inactive are those of the source.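 How the source made its calls: active means fold change shows a rise in VEGF expression relative to GAPDH, above the control level; inconclusive means expression about equal to the control; inactive means no rise in relative expression.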
assay: qHTS Assay for Agonists of the Relaxin Receptor RXFP1: VEGF expression; details: THP1 cells, VEGF mRNA qRT-PCR, 2 h; active compounds read high
Source text: The relaxin hormone is involved in the variety of biological functions in normal tissues and diseases. The role of relaxin is well-established in female reproduction and parturition, mammary gland and endometrial development, maintenance of myometrial quiescence during pregnancy. Relaxin signaling through its G protein-coupled receptor (GPCR) RXFP1 results in ECM remodeling through regulation of collagen deposition, cell invasiveness, proliferation and overall tissue homeostasis. […] Recombinant human relaxin (rhRlx) is currently being tested in clinical trials as a protective agent in congestive heart failure, in treating severe preeclampsia, and as an anti-fibrotic agent in systemic sclerosis.
Upon relaxin binding RXFP1 activation leads to the activation of adenylate cyclase (AC) via Gs. cAMP will activate PKA, which phosphorylates many signaling proteins. Thus, detection of cAMP increase is an easy and reliable indication of relaxin receptor activation. To screen for agonists of the relaxin receptor, a HEK293T cell line stably transfected with RXFP1 was used. RXFP1 activation was assayed by changes in cAMP levels as detected with a time-resolved fluorescence energy transfer (TR-FRET) cAMP detection kit.
After the primary screen and SAR work, a probe and its analogs were tested in this selectivity assay. THP1 cells (human acute monocytic leukemia cell line) were used to analyze the stimulation of VEGF gene expression after treatment with relaxin or compounds. The VEGF stimulation in these cultured […] cells is a well-established property of relaxin.
NIH Chemical Genomics Center [NCGC]
NIH Molecular Libraries Probe Production Centers Network [MLPCN]
Assay Submitter (PI): Alexander Agoulnik
400,000 THP1 cells (0.4 mL at 1x10^6 cells/mL) in test media (RPMI-1640 without phenol red, 0.5% FBS, 1x Pen/Strep, 0.05 mM of 2-mercaptoethanol) were seeded in each well on a 24-well plate. After 24 hours incubation at 37 degrees C, 5% CO2, relaxin or compounds were added for 2 hours. The cells were harvested and RNA was extracted by the Trizol (Invitrogen, Carlsbad, CA) method according to manufacturers' instructions. cDNA was synthesized by using Verso cDNA kit (Thermo Scientific, Waltham, MA) according to manufacturer's protocol. Quantitative real time RT-PCR for VEGF and GAPDH gene expression was done using a Roche LightCycler 480 (Roche Diagnostics, Indianapolis, IN) with the appropriate set of primers and probes spanning different exons. The relative fold change in VEGF mRNA level was calculated by the comparative Ct (2- Ct) method using GAPDH expression for normalization of RNA.

Fold change, active:
CCOc1ccccc1C(=O)Nc1ccccc1C(=O)Nc1cccc(S(=O)(=O)C(F)(F)F)c1 2.33
CCOc1ccccc1C(=O)Nc1ccccc1C(=O)Nc1cccc(C(F)(F)F)c1 1.93
O=C(Nc1cccc(S(=O)(=O)C(F)(F)F)c1)c1ccccc1NC(=O)c1ccccc1OCC(F)(F)F 1.24
COc1ccccc1C(=O)Nc1ccccc1C(=O)Nc1cccc(S(=O)(=O)C(F)(F)F)c1 1.41
CC(C)Oc1ccccc1C(=O)Nc1ccccc1C(=O)Nc1cccc(S(=O)(=O)C(F)(F)F)c1 2.79
CCCOc1ccccc1C(=O)Nc1ccccc1C(=O)Nc1cccc(S(=O)(=O)C(F)(F)F)c1 1.53
COc1ccccc1C(=O)Nc1ccccc1C(=O)Nc1cccc(SC(F)(F)F)c1 1.15
CCCCOc1ccccc1C(=O)Nc1ccccc1C(=O)Nc1cccc(S(=O)(=O)C(F)(F)F)c1 1.57

Fold change, inactive:
O=C(O)c1cc(-c2ccccc2)nn1CC1CC(c2cccnc2)=NO1 (centres undefined) 1.01
